According to PubChem BioAssay (NCATS):
Records with an inconclusive call do not appear. Activity calls are given as the source filed them. Calls come from the whole dose curve; as a rule, active = well fitted inhibition curve with a large enough effect; inconclusive = small, poorly fitted or top-dose-only effect; inactive = no such curve, though single readings can be large or run the other way. Where a SMILES comes first, the peptide text is derived from it.

experiment: Confirmatory screen NINDS Rhodamine qHTS for Zika virus inhibitors (AID 1347161); settings: purified enzyme assay, Rhodamine110 substrate fluorescence, 15 min; series mostly up to 114 µM; note: nearly all actives have a fitted effect of over 60% in size;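 for activity change, negative = inhibition: plate controls were no-inhibitor control for no effect and no-enzyme control for full effect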
Summary of the method: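 In 10 mM Tris-HCl pH 8.0 containing 0.01% Tween 20, linked NS2B-NS3 protease (25 nM final) is exposed to test compounds for 15 min. Cleavage of 1.5 microM Rhodamine110 substrate is tracked by fluorescence over 15 min.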
Potency is the fitted concentration of half-maximal effect.

Question: Which Potency does the source give for `CC(C)CC(c1c(O)c(C=O)c(O)c(C=O)c1O)C1CCC(C)(O)C2CC(C(C)(C)O)CCC12C` (stereo unspecified) here?
Answer: Its Potency is 3.41 µM (active).

Question: For `O=C(O)CC/C=C\C[C@H]1CO[C@@H](c2ccccc2Cl)O[C@H]1c1ccccc1O`, which Potency is on record?
Answer: The Potency was 44.1 µM (active).

Question: With `CC1(C)CC[C@]2(C(=O)O)CC[C@]3(C)C(=CCC4[C@@]5(C)CC[C@H](O[C@@H]6O[C@H](C(=O)O)[C@@H](O)[C@H](O)[C@H]6O)C(C)(C)C5CC[C@]43C)C2C1` (stereo partly specified) as the compound, how does the Potency read?
Answer: Its Potency is 6.55 µM (active).

Question: With `Cc1ccccc1-n1nc(-c2c(-c3ccc(F)cc3)nn3c2NC[C@@H](CO)C3)ccc1=O` as the compound, how does the Potency read?
Answer: The Potency was “inactive”.

Question: With `Cn1cc(-c2c[nH]c3ncnc(N4CCOCC4)c23)cn1` as the compound, how does the Potency read?
Answer: Its Potency is “inactive”.

Question: For `CSCC[C@H](NC(=O)[C@H](CO)NC(=O)[C@H](CCC(=O)O)NC(C)=O)C(=O)N[C@H](C=O)CC(=O)O` (Ac-ESMD-aldehyde), which activity change, negative = inhibition is on record?
Answer: The activity change, negative = inhibition was 12.5% [at 22.2 µM] (inactive).
